# According to PubChem BioAssay (Tox21):
# Several values for one entry are separate records, joined by “and”; a condition that tells them apart may be missing. Equal entries are not always repeated. Results filed as inconclusive are left out. A call without a number means that no potency is given here. Some structures have more than one record in an assay (separate samples or runs), and their calls can disagree. Activity calls are given as the source filed them. Unless noted, calls follow the shape of the dose curve; as a rule, active = well fitted curve in the direction sought with a large enough effect in the repeat runs; inconclusive = weak or mixed curves; inactive = no such curve, though single readings can be large; an effect the other way counts as inactive or inconclusive.
# Target: Retinoic acid receptor RXR-alpha (Homo sapiens) (UniProt P19793)
# Sequence (P19793 whole entry, looked up): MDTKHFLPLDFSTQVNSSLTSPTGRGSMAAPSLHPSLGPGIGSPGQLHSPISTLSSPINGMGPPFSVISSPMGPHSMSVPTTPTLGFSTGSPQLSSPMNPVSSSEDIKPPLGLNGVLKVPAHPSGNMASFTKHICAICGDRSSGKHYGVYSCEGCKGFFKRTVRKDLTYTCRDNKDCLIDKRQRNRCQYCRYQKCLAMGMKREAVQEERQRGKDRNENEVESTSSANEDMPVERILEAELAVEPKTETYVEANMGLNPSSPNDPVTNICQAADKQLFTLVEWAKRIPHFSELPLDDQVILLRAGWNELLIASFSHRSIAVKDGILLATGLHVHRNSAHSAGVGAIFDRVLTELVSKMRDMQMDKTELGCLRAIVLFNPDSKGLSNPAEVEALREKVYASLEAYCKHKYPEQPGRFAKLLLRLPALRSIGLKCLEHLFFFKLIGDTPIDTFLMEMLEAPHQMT
# Assay: qHTS assay to identify small molecule agonists of the RXR signaling pathway (AID 1159527; calls by dose curve; also: nearly all actives have a fitted effect of over 35% in size)
# Conditions: HEK293T RXRa-UAS-bla, beta-lactamase ratio, 16 h; series mostly up to 76.8 µM; activation: at the top concentration
# Procedure, shortened: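 Using 9-cis retinoic acid as the reference agonist, chemicals were tested in HEK 293T cells […] for 16 hr; substrate loading lasted 2 hr at room temperature.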
Structure (SMILES),Potency,activation
CNC(=O)Oc1cccc2c1OC(C)(C)O2,inactive,–
CCCCCCOC(=O)c1ccccc1C(=O)OCCCCCC,–,-4.38% (inactive)
CCC(C)(C)c1ccc(O)cc1,inactive,–
Clc1nc(Cl)nc(Cl)n1,inactive,–
CCOP(=S)(OCC)O/N=C(\C#N)c1ccccc1,–,-1.6% [at 35.3 µM] (inactive)
Nc1cccnc1,inactive,–
O=C(NC(=O)c1c(F)cccc1F)Nc1ccc(Cl)cc1,inactive,–
NCc1cccnc1,–,5.8% (inactive)
CCCCCc1cc(O)cc(O)c1,–,-16.3% (inactive)
Nc1ccc(Cl)c(Cl)c1,inactive,–
COP(=O)(OC)OC,–,5.91% (inactive)
CC(C)N(C(=O)SCC(Cl)=C(Cl)Cl)C(C)C,–,-7.03% (inactive)
ClC1C(Cl)C(Cl)C(Cl)C(Cl)C1Cl (centres undefined),inactive,–
CCOC(=O)C(C)OC(=O)c1cc(Oc2ccc(C(F)(F)F)cc2Cl)ccc1[N+](=O)[O-] (centres undefined),–,-10.7% (inactive)
COP(=S)(OC)Oc1cc(Cl)c(Cl)cc1Cl,inactive,–
O=Cc1ccco1,–,7.7% (inactive)
CCC(C)(c1ccc(O)cc1)c1ccc(O)cc1,–,-19.7% (inactive)
c1ccc(P(c2ccccc2)c2ccccc2)cc1,inactive,–
CCCCN(CCCC)N=O,–,2.94% (inactive)

Structure (SMILES),Potency,activation
CCC(C)c1ccc(O)cc1 (centres undefined),inactive,–
CCOc1cc(Oc2ccc(C(F)(F)F)cc2Cl)ccc1[N+](=O)[O-],–,27.5% (inactive)
COC(=O)c1sccc1S(=O)(=O)NC(=O)Nc1nc(C)nc(OC)n1,inactive,–
CC(O)CCO (centres undefined),inactive,–
c1nc[nH]n1,–,0.28% (inactive)
CCCCOCCOP(=O)(OCCOCCCC)OCCOCCCC,inactive,–
O=P(O)(O)CCCl,inactive,–
C1=Cc2cccc3cccc1c23,inactive,–
CC(C)C(=O)OCC(C)(C)C(OC(=O)C(C)C)C(C)C (centres undefined),inactive,–
N#CC(Br)Br,inactive,–
Oc1cc(Cl)c(Cl)cc1Cl,–,-14.8% (inactive)
c1ccc(-c2cccc(-c3ccccc3)c2)cc1,inactive,–
N#CCCCl,inactive,–
CCCCCCCCOC(=O)c1ccccc1C(=O)OCCCCCCCC,inactive,–
CC1(C)C(C=C(Cl)Cl)C1C(=O)OC(C#N)c1cccc(Oc2ccccc2)c1 (centres undefined),inactive,–
CCCCC(CC)COC(=O)Cl (centres undefined),inactive,–
CCCCCCCCCCCOC(=O)c1ccccc1C(=O)OCCCCCCCCCCC,inactive,–
C=CCN(CC=C)C(=O)C(Cl)Cl,inactive,–
C=CCc1ccc(OC)cc1,inactive,–

# Tested on: not listed separately
# Assay: qHTS assay to identify small molecule agonists of the RXR signaling pathway - cell viability counter screen (AID 1159529); also: nearly all actives have a fitted effect of over 50% in size; also: potency is read from the fitted curve at half-maximal effect
# Conditions: RXR-alpha-bla HEK293T viability, CellTiter-Glo, 16 h; series mostly up to 76.8 µM; activity change, negative = cytotoxicity: at the top concentration
# Procedure, shortened: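 Compounds dissolved in DMSO were pinned onto HEK 293T cells carrying a beta-lactamase reporter under RXR-alpha control and incubated 16 hr. Cytotoxicity was then quantified by CellTiter-Glo luminescence.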
Structure (SMILES),Potency,"activity change, negative = cytotoxicity"
CNC(=O)Oc1cccc2c1OC(C)(C)O2,inactive,–
CCCCCCOC(=O)c1ccccc1C(=O)OCCCCCC,inactive,–
CCC(C)(C)c1ccc(O)cc1,–,-13.9% [at 35.3 µM] (inactive)
Clc1nc(Cl)nc(Cl)n1,inactive,–
CCOP(=S)(OCC)O/N=C(\C#N)c1ccccc1,inactive,–
Nc1cccnc1,inactive,–
O=C(NC(=O)c1c(F)cccc1F)Nc1ccc(Cl)cc1,inactive,–
NCc1cccnc1,–,-2.07% (inactive)
CCCCCc1cc(O)cc(O)c1,–,4.02% (inactive)
Nc1ccc(Cl)c(Cl)c1,inactive,–
COP(=O)(OC)OC,inactive,–
CC(C)N(C(=O)SCC(Cl)=C(Cl)Cl)C(C)C,inactive,–
ClC1C(Cl)C(Cl)C(Cl)C(Cl)C1Cl (centres undefined),inactive and 43.6 µM (active),–
CCOC(=O)C(C)OC(=O)c1cc(Oc2ccc(C(F)(F)F)cc2Cl)ccc1[N+](=O)[O-] (centres undefined),inactive,–
COP(=S)(OC)Oc1cc(Cl)c(Cl)cc1Cl,inactive,–
O=Cc1ccco1,inactive,–
CCC(C)(c1ccc(O)cc1)c1ccc(O)cc1,–,-14.1% (inactive)
c1ccc(P(c2ccccc2)c2ccccc2)cc1,inactive,–
CCCCN(CCCC)N=O,inactive,–

Structure (SMILES),Potency,"activity change, negative = cytotoxicity"
CCC(C)c1ccc(O)cc1 (centres undefined),inactive,–
CCOc1cc(Oc2ccc(C(F)(F)F)cc2Cl)ccc1[N+](=O)[O-],inactive,–
COC(=O)c1sccc1S(=O)(=O)NC(=O)Nc1nc(C)nc(OC)n1,inactive,–
CC(O)CCO (centres undefined),inactive,–
c1nc[nH]n1,inactive,–
CCCCOCCOP(=O)(OCCOCCCC)OCCOCCCC,inactive,–
O=P(O)(O)CCCl,inactive,–
C1=Cc2cccc3cccc1c23,inactive,–
CC(C)C(=O)OCC(C)(C)C(OC(=O)C(C)C)C(C)C (centres undefined),inactive,–
N#CC(Br)Br,inactive,–
Oc1cc(Cl)c(Cl)cc1Cl,inactive,–
c1ccc(-c2cccc(-c3ccccc3)c2)cc1,–,-15.7% (inactive)
N#CCCCl,inactive,–
CCCCCCCCOC(=O)c1ccccc1C(=O)OCCCCCCCC,inactive,–
CC1(C)C(C=C(Cl)Cl)C1C(=O)OC(C#N)c1cccc(Oc2ccccc2)c1 (centres undefined),inactive,–
CCCCC(CC)COC(=O)Cl (centres undefined),inactive,–
CCCCCCCCCCCOC(=O)c1ccccc1C(=O)OCCCCCCCCCCC,inactive,–
C=CCN(CC=C)C(=O)C(Cl)Cl,inactive,–
C=CCc1ccc(OC)cc1,inactive,–

# Tested on: not listed separately
# Assay: qHTS assay to identify small molecule antagonists of the retinoid acid receptor (RAR) signaling pathway - cell viability counter screen (AID 1159551); also: nearly all actives have a fitted effect of over 35% in size
# Conditions: C3RL4 cells viability, ATP luminescence (CellTiter-Glo), 6 h; series mostly up to 92.4 µM; activity change, negative = cytotoxicity: at the top concentration
# Procedure, shortened: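 Cells (C3RL4) are plated, incubated overnight, dosed with compound in DMSO, then given retinol at 1 uM final. After 6 h at 37 C, CellTiter-Glo is added and luminescence read following 30 min at room temperature.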
Structure (SMILES),Potency,"activity change, negative = cytotoxicity"
CNC(=O)Oc1cccc2c1OC(C)(C)O2,inactive,–
CCCCCCOC(=O)c1ccccc1C(=O)OCCCCCC,inactive,–
CCC(C)(C)c1ccc(O)cc1,inactive,–
Clc1nc(Cl)nc(Cl)n1,inactive,–
CCOP(=S)(OCC)O/N=C(\C#N)c1ccccc1,inactive,–
Nc1cccnc1,inactive,–
O=C(NC(=O)c1c(F)cccc1F)Nc1ccc(Cl)cc1,inactive,–
NCc1cccnc1,inactive,–
CCCCCc1cc(O)cc(O)c1,–,-2.34% (inactive)
Nc1ccc(Cl)c(Cl)c1,inactive,–
COP(=O)(OC)OC,inactive,–
CC(C)N(C(=O)SCC(Cl)=C(Cl)Cl)C(C)C,–,-5.79% (inactive)
ClC1C(Cl)C(Cl)C(Cl)C(Cl)C1Cl (centres undefined),inactive,–
CCOC(=O)C(C)OC(=O)c1cc(Oc2ccc(C(F)(F)F)cc2Cl)ccc1[N+](=O)[O-] (centres undefined),inactive,–
COP(=S)(OC)Oc1cc(Cl)c(Cl)cc1Cl,inactive,–
O=Cc1ccco1,inactive,–
CCC(C)(c1ccc(O)cc1)c1ccc(O)cc1,inactive,–
c1ccc(P(c2ccccc2)c2ccccc2)cc1,inactive,–
CCCCN(CCCC)N=O,inactive,–

Structure (SMILES),Potency,"activity change, negative = cytotoxicity"
CCC(C)c1ccc(O)cc1 (centres undefined),inactive,–
CCOc1cc(Oc2ccc(C(F)(F)F)cc2Cl)ccc1[N+](=O)[O-],inactive,–
COC(=O)c1sccc1S(=O)(=O)NC(=O)Nc1nc(C)nc(OC)n1,inactive,–
CC(O)CCO (centres undefined),inactive,–
c1nc[nH]n1,inactive,–
CCCCOCCOP(=O)(OCCOCCCC)OCCOCCCC,inactive,–
O=P(O)(O)CCCl,inactive,–
C1=Cc2cccc3cccc1c23,inactive,–
CC(C)C(=O)OCC(C)(C)C(OC(=O)C(C)C)C(C)C (centres undefined),inactive,–
N#CC(Br)Br,inactive,–
Oc1cc(Cl)c(Cl)cc1Cl,inactive,–
c1ccc(-c2cccc(-c3ccccc3)c2)cc1,inactive,–
N#CCCCl,inactive,–
CCCCCCCCOC(=O)c1ccccc1C(=O)OCCCCCCCC,inactive,–
CC1(C)C(C=C(Cl)Cl)C1C(=O)OC(C#N)c1cccc(Oc2ccccc2)c1 (centres undefined),inactive,–
CCCCC(CC)COC(=O)Cl (centres undefined),inactive,–
CCCCCCCCCCCOC(=O)c1ccccc1C(=O)OCCCCCCCCCCC,inactive,–
C=CCN(CC=C)C(=O)C(Cl)Cl,inactive,–
C=CCc1ccc(OC)cc1,inactive,–
